According to PubChem BioAssay AID1159580 (chemical genetic matrix, 2015):
Several values for one entry are separate records, joined by “and”; a condition that tells them apart may be missing. Equal values may be shown once. In all, about 5,500 compounds went through this assay and about 2,000 (36%) were called active. About 18% were inconclusive and are not listed. Rule as the data show it: active = normalized growth mostly below about 0.91 (no sharp cut-off); inconclusive = no clear call, values can overlap the other calls; inactive = mostly above about 0.92. Some of the results follow.

Assay: chemical genetic growth profiling, strain panel (AID 1159580);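 also: tested at 20 µM; growth read once vehicle control cultures reached saturation at 30 °C; 1 = growth at the plate median or of vehicle wells; lower values mean less growth of the strain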
Settings: S. cerevisiae deletion strains, growth OD

Measured: normalized growth

CN(C)CCC(c1ccc(Br)cc1)c1ccccn1 (centres undefined)
inactive: locus YAL013W, strain DEP1, active compounds read low 0.982 and 1 | locus YAL021C, strain ccr4, active compounds read low 0.958 | locus YAL026C, strain drs2, active compounds read low 0.996 | locus YAL030W, strain snc1, active compounds read low 0.975 | locus YAL040C, strain CLN3, active compounds read low 1.11 | locus YBL061C, strain skt5, active compounds read low 0.991 | locus YBR009C, strain hhf1, active compounds read low 0.999 | locus YBR021W, strain FUR4, active compounds read low 0.975 | locus YBR023C, strain chs3, active compounds read low 0.993 | locus YBR171W, strain sec66, active compounds read low 0.974 | locus YBR229C, strain ROT2, active compounds read low 0.978 | locus YBR231C, strain swc5, active compounds read low 0.983 | locus YBR279W, strain paf1, active compounds read low 0.976 | locus YCL011C, strain gbp2, active compounds read low 0.97 | locus YCL016C, strain dcc1, active compounds read low 0.979 | locus YCL029C, strain bik1, active compounds read low 0.979 | locus YCL061C, strain MRC1 (second series), active compounds read low 1 | locus YCL069W, strain vba3, active compounds read low 0.985 | locus YCR088W, strain abp1, active compounds read low 0.983 | locus YDL005C, strain med2, active compounds read low 0.975 | locus YDL035C, strain GPR1, active compounds read low 0.991 | locus YDL040C, strain nat1, active compounds read low 0.967 | locus YDL074C, strain BRE1, active compounds read low 0.952 | locus YDL101C, strain DUN1, active compounds read low 0.984 | locus YDL134C, strain PPH21, active compounds read low 0.983 | locus YDL185W, strain tfp1, active compounds read low 0.998 | locus YDL192W, strain arf1, active compounds read low 0.997 | locus YDR001C, strain nth1, active compounds read low 0.974 | locus YDR069C, strain doa4, active compounds read low 0.929 | locus YDR101C, strain arx1, active compounds read low 0.967 | locus YDR137W, strain rgp1, active compounds read low 1.01 | locus YDR150W, strain NUM1, active compounds read low 0.997 and 1.01 | locus YDR159W, strain sac3, active compounds read low 0.962 | locus YDR162C, strain NBP2, active compounds read low 0.991 | locus YDR195W, strain ref2 0.96 | locus YDR297W, strain sur2, active compounds read low 0.973 | locus YDR318W, strain mcm21, active compounds read low 0.985 | locus YDR334W, strain swr1, active compounds read low 0.956 | locus YDR335W, strain msn5, active compounds read low 0.992 | locus YDR388W, active compounds read low 0.99 | locus YDR392W, strain spt3, active compounds read low 0.997 | locus YDR502C, strain sam2, active compounds read low 0.984 | locus YEL003W, strain gim4, active compounds read low 0.969 | locus YEL037C, strain rad23, active compounds read low 0.981 | locus YEL061C, strain CIN8 (second series), active compounds read low 0.989 | locus YEL061C, strain CIN8, active compounds read low 0.994 | locus YER002W, strain NOP16, active compounds read low 1.01 | locus YER015W, strain faa2, active compounds read low 0.992 | locus YER016W, strain bim1, active compounds read low 0.935 | locus YER110C, active compounds read low 0.985 | locus YER111C, strain swi4, active compounds read low 0.977 | locus YER155C, strain BEM2 (second series), active compounds read low 1 | locus YER155C, strain BEM2, active compounds read low 0.959 | locus YER167W, strain BCK2, active compounds read low 0.992 | locus YFR010W, strain ubp6, active compounds read low 0.986 | locus YGL078C, strain dbp3, active compounds read low 0.987 | locus YGL086W, strain mad1, active compounds read low 1 | locus YGL167C, strain pmr1, active compounds read low 0.988 | locus YGL173C, strain kem1, active compounds read low 0.975 | locus YGL227W, strain vid30, active compounds read low 0.985 | locus YGL240W, strain doc1, active compounds read low 0.995 | locus YGL248W, strain PDE1, active compounds read low 0.974 | locus YGL253W, strain hxk2, active compounds read low 0.991 | locus YGR078C, strain PAC10, active compounds read low 0.992 and 1.01 | locus YGR135W, strain pre9, active compounds read low 0.977 | locus YGR229C, strain SMI1, active compounds read low 0.987 | locus YGR252W, strain gcn5, active compounds read low 1.04 | locus YHR013C, strain ard1, active compounds read low 0.956 | locus YHR027C, strain rpn1, active compounds read low 0.952 | locus YHR030C, strain SLT2, active compounds read low 0.992 and 0.989 | locus YHR079C, strain IRE1 (second series), active compounds read low 0.99 | locus YHR079C, strain IRE1, active compounds read low 0.99 | locus YHR094C, strain hxt1, active compounds read low 0.994 | locus YHR129C, strain ARP1, active compounds read low 0.986 | locus YHR142W, strain chs7, active compounds read low 0.995 | locus YHR200W, strain rpn10, active compounds read low 0.984 | locus YIL066C, strain RNR3, active compounds read low 0.989 | locus YIL073C, strain SPO22, active compounds read low 1.04 | locus YIL125W, strain kgd1, active compounds read low 0.998 | locus YIR030C, strain dcg1, active compounds read low 0.985 | locus YJL092W, strain hpr5, active compounds read low 0.967 | locus YJL095W, strain BCK1 (second series), active compounds read low 0.972 | locus YJL095W, strain BCK1, active compounds read low 0.966 and 0.986 | locus YJL115W, strain asf1, active compounds read low 0.941 | locus YJL129C, strain trk1, active compounds read low 0.952 | locus YJL134W, strain LCB3, active compounds read low 0.989 | locus YJL154C, strain vps35, active compounds read low 0.955 | locus YJL164C, strain tpk1, active compounds read low 0.991 | locus YJL166W, strain qcr8, active compounds read low 0.973 | locus YJL168C, strain set2, active compounds read low 0.993 | locus YJL187C, strain SWE1 (second series), active compounds read low 0.978 | locus YJR043C, strain POL32, active compounds read low 0.983 | locus YJR066W, strain TOR1, active compounds read low 0.967 | locus YJR075W, strain HOC1, active compounds read low 0.975 and 1.03
